This is a sample that favours compounds with a hit; in the whole collection about 4% have one here.
Mtb FBA inh = inhibits M. tuberculosis FBA enzyme | P9WQA3 | purified M. tuberculosis FBA, fluorescence read-out | inhibition, % at 1 µM | 360,000 tested, 2.3% active | AID 588726
Target sequence (P9WQA3 whole entry, looked up): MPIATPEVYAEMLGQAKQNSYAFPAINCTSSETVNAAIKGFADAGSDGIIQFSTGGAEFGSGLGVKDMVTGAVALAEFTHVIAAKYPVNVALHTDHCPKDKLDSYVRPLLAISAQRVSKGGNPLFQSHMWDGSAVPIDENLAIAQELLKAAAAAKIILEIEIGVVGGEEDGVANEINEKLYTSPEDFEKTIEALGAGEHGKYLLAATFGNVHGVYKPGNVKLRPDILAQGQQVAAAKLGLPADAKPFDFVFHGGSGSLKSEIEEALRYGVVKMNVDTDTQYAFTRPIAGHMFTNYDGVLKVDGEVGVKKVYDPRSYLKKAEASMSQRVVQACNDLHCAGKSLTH
Mtb bLac sens = beta-lactam sensitization of Mtb H37Rv; inhibition, % at 25 µM; 330,000 tested, 0.27% active; M. tuberculosis H37Rv growth with meropenem, percent inhibition; call rule not given here;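 further: growth measured after seven days incubation then overnight dye step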
CCHF vOTU inh = blocks the CCHF virus ovarian tumor domain protease | CCHFV vOTU protease, Pep-AMC fluorescence | AID 651958 | 370,000 tested, 0.55% active | inhibition, % at 11.5 µM; in the data active means inhibition above about 30%
GDH-TPI counter-1 = counter-screen for M. tuberculosis FBA inhibitors: GDH-TPI coupled enzymes. 360,000 tested, 1.2% active. inhibition, % at 4.8 µM. AID 588335. GDH-TPI coupled enzyme counterscreen, NADH absorbance; in the data active means inhibition above about 30%
MazEF act = MazEF (E. coli) toxin RNase activation | activation, % at 20 µM | 350,000 tested, 0.32% active | AID 504720 | FAM/BHQ RNA-DNA oligo cleavage fluorescence, 5 h; in the data active means activation above about 50%
Target sequence (P0AE70 whole entry, looked up): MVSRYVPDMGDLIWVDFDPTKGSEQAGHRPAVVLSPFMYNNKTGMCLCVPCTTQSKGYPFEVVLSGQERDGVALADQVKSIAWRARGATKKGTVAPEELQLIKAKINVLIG
Mtb FBA confirm = confirmation of M. tuberculosis fructose-bisphosphate aldolase inhibitors. shares compounds with Mtb FBA inh. purified M. tuberculosis FBA, fluorescence read-out. inhibition, % at 1 µM. 5,600 tested, 78% active. AID 651616
GDH-TPI counter-2 = GDH-TPI inhibition counter-screen for FBA inhibitors; shares compounds with Mtb FBA inh; GDH-TPI coupled enzyme counterscreen, fluorescence; inhibition, % at 1 µM; 5,600 tested, 81% active; AID 652141; in the data active means inhibition above about 10%
A number is an active result; - = inactive; . = no result shown; + = active, no number. Unless noted, no stated cut-off is given here; in the data, active means inhibition above about 27%; inactive means the rest.

SMILES	Mtb FBA inh	Mtb bLac sens	CCHF vOTU inh	GDH-TPI counter-1	MazEF act	Mtb FBA confirm	GDH-TPI counter-2
O=C(Nc1ccccc1C(=O)N/N=C/c1ccc(F)cc1)c1ccccc1Br	-	-	-	-	-	.	.
c1ccc(Cn2c(-c3cccs3)nc3nc4ccccc4nc32)cc1	.	.	-	.	.	.	.
C1=C(c2ccccc2)Nc2ncnn2C1c1ccccc1 (stereo not given)	-	-	-	-	-	.	.
Cn1c(=O)[nH]c(=O)c2c1nc1n2CCCN1Cc1ccccc1	-	-	-	-	-	.	.
Cc1cc(=O)oc2cc(OCC(=O)N3CCC(C(N)=O)CC3)ccc12	27	-	-	-	-	+	+
Cc1c(NC(=O)C2CCCN(S(=O)(=O)c3cccc4ccccc34)C2)c(=O)n(-c2ccccc2)n1C (stereo not given)	.	.	-	.	.	.	.
COC(=O)C1CN(Cc2cn(Cc3ccc(C)cc3)nn2)CCS(=O)(=O)N1Cc1ccc(C)cc1 (stereo not given)	.	.	-	.	.	.	.
Cc1ccc2[nH]c(=O)c(-c3noc(C(C)C)n3)cc2c1	-	-	-	-	-	.	.
COC(=O)/C=c1\[nH]c2nnc(C)n2c1=O	84	-	-	-	-	+	+
COc1cc(-c2c(C#N)c(N)nc3c2CCCC3)cc(OC)c1OC	-	-	-	-	-	.	.
Cc1c(C)c2ccc(OCC(=O)Nc3ccc(S(N)(=O)=O)cc3)c(C)c2oc1=O	41.0	-	-	-	-	78.3	73.1
Cc1ccc(-c2cc3cccc[n+]3cc2-c2ccc(C)cc2)cc1	40.4	-	-	-	-	125.5	97.8
Cc1cccc(OCC(=O)N2CCC3(CC2)CC(=O)c2ccccc2O3)c1	-	-	-	-	-	.	.
Cc1ccc([C@@H]2CC=C(C(=O)O)[C@H](c3ccccc3)N2S(=O)(=O)c2ccccc2C)cc1	-	-	-	-	-	.	.
Cc1ccccc1-c1nc(C#N)c(N2CCCCC2)o1	70.4	-	-	-	-	-	-
CNC(=S)N/N=C/c1ccc(C(C)C)cc1	-	-	-	-	-	.	.
OC(c1ccc(F)cc1)c1ncc(-c2cccc3ccccc23)[nH]1 (stereo not given)	48.9	.	-	-	.	-	-
Cc1ccc(S(=O)(=O)N2CCCC2C(=O)N2CCc3ccccc3C2)cc1C (stereo not given)	.	.	-	.	.	.	.
COc1ccc(-c2ccc(-c3nc4ccc(C)cn4c3NC3CCCCC3)cc2OC)cc1	54	-	-	-	-	+	185
Cc1c(Cc2ccccc2)c(=O)oc2c(C)c(OCc3nn[nH]n3)ccc12	65.9	-	-	-	-	+	+
CCN(CC)CCN(Cc1cc2cc3c(cc2[nH]c1=O)OCO3)C(=S)NCC1CCCO1 (stereo not given)	56.4	-	-	-	-	94.7	69.6
COC[C@H]1CCCN1c1cccc2c1S(=O)(=O)N(C1CC1)CC[C@@H](C)O2	.	.	-	.	.	.	.
Cc1cc(=O)oc2cc(OC(C)C(=O)O)c(Cl)cc12 (stereo not given)	31.5	-	-	-	-	-	-
Cc1ccccc1OCc1occc1C(=O)Nc1cccc(-n2cnnn2)c1	-	-	-	-	-	.	.
Cc1ccc(-n2c(SCC(=O)Nc3ccc(S(=O)(=O)Nc4nccs4)cc3)nnc2-c2cccs2)cc1	.	.	-	.	.	.	.
SMILES	Mtb FBA inh	Mtb bLac sens	CCHF vOTU inh	GDH-TPI counter-1	MazEF act	Mtb FBA confirm	GDH-TPI counter-2
CCc1nc2c(OCCC3CCCCC3)cccn2c1N(C)C(=O)c1ccc(OC)cc1	-	.	-	-	.	.	.
c1cnc(SCC2CCCCC2)c(-c2nc3ccccc3[nH]2)c1	.	.	-	.	.	.	.
CCOC(=O)[C@@]12CCC3=C1N(CCC3)C(=O)[C@H](CC(=O)N1CCCCC1)C2	.	.	-	.	.	.	.
COc1ccc2nc(SCC(=O)O)nc(C)c2c1	38.9	-	-	-	-	101.5	90.0
CC1(C(=O)N(CC(=O)NC2CCCC2)Cc2ccc(Cl)cc2)CC(=O)N=C2C=CC=CN21 (stereo not given)	89	-	-	-	-	+	+
COc1ccc2c(c1)cc(C(=O)N[C@H](C(=O)N1CCC(C(=O)O)CC1)C(C)C)n2C	65	-	-	-	-	120	99
Cc1cc(OCC(=O)N2CCC(C(N)=O)CC2)c2c(C)cc(=O)oc2c1	33	-	-	-	-	-	15
COc1ccc2oc(=Nc3cccc(F)c3)c(C(N)=O)cc2c1	39	-	-	-	-	-	-
CC(C)(C)c1ccc(OCC(=O)N/N=C/c2ccc(N3CCOCC3)cc2)cc1	27	-	-	-	-	62	43
CCOC(=O)c1[nH]c2cc(OC)c(OC)cc2c1NC(=O)C(C)N1CCN(Cc2ccccc2)CC1 (stereo not given)	47	-	-	-	-	+	+
COc1ccc(NC(=O)CCc2nnc3ccc(NCc4ccco4)nn23)cc1	-	-	-	-	-	.	.
C=CCOC(=O)N[C@@H](c1cccc(OC)c1)[C@@H](C)/C=C/CC(=O)O	.	.	-	.	.	.	.
O=C(CN1C(=O)/C(=C\c2cccc(Br)c2)Oc2ccccc21)NCCCN1CCOCC1	33.4	-	-	-	-	161.8	130.4
O=C(CSCc1nc2scc(-c3cccs3)c2c(=O)[nH]1)Nc1ccccn1	34	-	-	-	-	-	-
Cc1ccc(NC(=O)CCCCCN2C(=O)[C@@H]3Cc4ccccc4CN3C2=O)cc1	53.3	-	-	-	-	-	-
CCCS(=O)(=O)c1c(S(=O)(=O)CCC)c2cnccn2c1C(=O)c1ccc(OC)cc1	-	-	-	-	-	.	.
Nc1c(C(=O)NCCN2CCOCC2)c2nc3ccccc3nc2n1-c1ccc2c(c1)OCO2	-	-	-	-	-	.	.
C#CCNC(=O)C[C@H]1C[C@@]2(C(=O)OC)C(=C[C@H](C(C)C)O[C@@H]2C2CC2)N(CCC2=CCCCC2)C1=O	.	.	-	.	.	.	.
OCc1cn(-c2ccccc2)nc1-c1ccco1	-	-	-	-	-	.	.
CCN(CC)CCCN(Cc1cc2cc3c(cc2[nH]c1=O)OCO3)C(=S)NCCCN(C)C	-	-	-	-	-	.	.
Cc1ccc(OCC(=O)N/N=C/C=C/c2ccco2)cc1	-	-	-	-	-	.	.
Cc1ccc(-c2cc(C(F)F)nc(S(C)(=O)=O)n2)cc1	34	-	-	-	-	112	86
Cc1ccc(-c2ccc(=O)[nH]n2)cc1	-	-	-	-	-	.	.
COC(=O)C1=C(C)NC2=C(C(=O)CCC2)C1c1cn(Cc2ccc(Br)cc2)nc1-c1ccccc1 (stereo not given)	27.8	-	-	-	-	41.4	29.8
CN(C(=O)Nc1ccc(C(C)(C)C)cc1)C1CCCCC1	-	-	-	-	-	.	.
SMILES	Mtb FBA inh	Mtb bLac sens	CCHF vOTU inh	GDH-TPI counter-1	MazEF act	Mtb FBA confirm	GDH-TPI counter-2
CCn1cc(C(=O)N(C)CC(OC)OC)c(=O)c2cc(S(=O)(=O)N3CCOCC3)ccc21	-	-	-	-	-	.	.
CCC(C)n1c(/C=C/c2ccccc2)nc2ccccc21 (stereo not given)	32.9	-	-	-	-	52.6	31.9
O=C(O)c1cccc2c1C(=O)c1ccccc1C2=O	-	-	-	-	-	.	.
COc1ccc2c(c1)cc(C(=O)O)n2C	64	-	-	-	-	+	+
Cc1cc(C)nc(SCC(=O)N(C)CC(=O)Nc2ccccc2Br)n1	-	-	-	-	-	.	.
Cc1ccc(CN(CC(=O)NC2CCCC2)C(=O)c2csnn2)cc1	-	-	-	-	-	.	.
COc1cc2c3nc4n(c(=O)c3n(CC(=O)NCC3CCCO3)c2cc1OC)CCS4 (stereo not given)	63	-	-	-	-	180	174
C[C@@H]1CCN(C2CC2)S(=O)(=O)c2ccc(N3CC[C@@H](O)C3)cc2O1	.	.	-	.	.	.	.

Screening data deposited in PubChem by several laboratories.
